The source of these data is PubChem BioAssay (EPA / NIEHS).

Where “and” joins values, the source holds several entries; their conditions need not be identical. Equal values may be shown once. Inconclusive results are not listed. Calls of active or inactive are those of the source. Rule for the calls, unless noted: active = hit-call score of the fitted dose curve at least 0.9, where 1 is the maximum; inactive = score below 0.9.

Read-out in one test: CD69, CD69 (gene 969)
Briefly: BSK_LPS_CD69: BioMAP Diversity Plus: LPS Assay for CD69 Biomarker Activity (AID 2284303). To be noted: primary human HUVEC with PBMC. In short, it runs like this:
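Human umbilical vein endothelial cells co-cultured with PBMC under LPS stimulation, chemical exposure 24 h; cell-surface CD69 measured by ELISA and fitted in the positive direction versus DMSO.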

Test [1] is described as follows: IUF_NPC2a_radial_glia_migration_72hr: Leibniz Research Institute for Environmental Medicine (IUF) 72-hour Neural Progenitor Cell Migration Assay for Radial Glia Migration (NPC2a) (AID 2284299). In short, it runs like this:
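Human fetal neural progenitor spheres (0.3 mm) plated on poly-D-lysine/laminin in N2 differentiation medium and exposed from day 0 at 7 concentrations; radial glia migration distance from sphere edge measured at 72 h on brightfield images, mean of four directions, vs DMSO.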

Test [2] in a line: IUF_NPC2b_neuronal_migration_120hr: Leibniz Research Institute for Environmental Medicine (IUF) 120-hour Neural Progenitor Cell Migration Assay for Neuron Migration (NPC2b) (AID 2284300). In short, it runs like this: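 Neurons identified by TUBB3 immunostaining and Hoechst nuclei; migration distance measured automatically on fixed wells at 120 h, normalized to glia migration. Exposure spanned five days of differentiation in N2 medium, seven test concentrations.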

The nature of test [3]: IUF_NPC3_neuronal_differentiation_120hr: Leibniz Research Institute for Environmental Medicine (IUF) 120-hour Neuronal Differentiation Assay (NPC3) (AID 2284301). Put shortly:
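Primary human fetal neural progenitor spheres (GW 16-19, 0.3 mm) plated on poly-D-lysine/laminin in N2 medium, exposed from day 0 for 120 h with half-medium refresh at day 3. TUBB3+ cells as percent of Hoechst nuclei in migration area; DMSO baseline.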

Test [4] in a line: IUF_NPC4_neurite_length_120hr: Leibniz Research Institute for Environmental Medicine (IUF) 120-hour Neuronal Morphology Assay for Neurite Length (NPC4) (AID 2284302). Put shortly: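 Human fetal cortex (GW 16-19) neural progenitor spheres, 0.3 mm, were plated on poly-D-lysine/laminin in N2 differentiation medium and exposed from day 0 for 120 h, half-feeding at day 3. Mean TUBB3+ neurite length (µm) came from skeletonized images, relative to DMSO.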

A short description of test [5]: IUF_NPC5_oligodendrocyte_differentiation_120hr: Leibniz Research Institute for Environmental Medicine (IUF) 120-hour Oligodendrocyte Differentiation Assay (NPC5) (AID 2284304; active = hit-call score of the fitted dose curve at least 0.9, where 1 is the maximum;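 note: primary human fetal neural progenitor spheres plated to migrate and differentiate; share of O4-positive cells among Hoechst nuclei found by CNN image analysis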). Put shortly:
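Human primary NPC neurospheres migrating and differentiating on laminin for 120 h under continuous compound exposure (serial dilution, solvent control). Endpoint: percent O4+ oligodendrocytes among Hoechst nuclei, detected by CNN image analysis, with DMSO as negative control.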

Test [6] in a line: IUF_NPC4_neurite_area_120hr: Leibniz Research Institute for Environmental Medicine (IUF) 120-hour Neuronal Morphology Assay for Neurite Area (NPC4) (AID 2284305; active = hit-call score of the fitted dose curve at least 0.9, where 1 is the maximum). Put shortly:
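Human fetal cortex-derived neural progenitor spheres (0.3 mm, GW 16-19) plated on poly-D-lysine/laminin in N2 differentiation medium and exposed from day 0 for 120 h across 7 concentrations plus solvent control. Neurite area is mean pixel area per TUBB3-positive neuron via skeletonization, analysed relative to DMSO.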

Test [7] in a line: IUF_NPC2-5_cytotoxicity_72hr: Cytotoxicity Assessment at 72 hours in the Leibniz Research Institute for Environmental Medicine (IUF) Neural Progenitor Cell Migration and Differentiation Assay for Cytotoxicity (NPC2-5) (AID 2284306; active = hit-call score of the fitted dose curve at least 0.9, where 1 is the maximum;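 note: LDH release into supernatant measured by resorufin fluorescence marking membrane damage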). Put shortly:
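Human fetal (GW 16-19) neural progenitor spheres, 0.3 mm, plated on poly-D-lysine/laminin in N2 differentiation medium and exposed from day 0 to 7 concentrations plus solvent control (DMSO ≤0.1%). LDH-dependent resazurin-to-resorufin fluorescence in supernatant at 72 h.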

Test [8] can be described thus: IUF_NPC2-5_cytotoxicity_120hr: Cytotoxicity Assessment at 120 hours in the Leibniz Research Institute for Environmental Medicine (IUF) Neural Progenitor Cell Migration and Differentiation Assay (NPC2-5) (AID 2284307; active = hit-call score of the fitted dose curve at least 0.9, where 1 is the maximum). Put shortly:
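Fluorescence (RFU) from LDH-driven resazurin reduction in medium supernatants measured loss of membrane integrity after 120 h of compound exposure of differentiating primary human neural progenitor spheres on an extracellular matrix.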

Test [9] can be described thus: IUF_NPC2-5_cell_number_120hr: Cell Number Assessment at 120 hours in the Leibniz Research Institute for Environmental Medicine (IUF) Neural Progenitor Cell Migration and Differentiation Assay (NPC2-5) (AID 2284308).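 Note: count of Hoechst-stained nuclei in migration zone around plated human neural progenitor spheres.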 Put shortly: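 Cell number is taken as all Hoechst-positive nuclei detected in the area into which cells migrate out of the sphere, scored at 120 h and referenced to DMSO solvent control, which was kept at no more than 0.1%.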

`O=C(O)C(F)(F)C(F)(F)C(F)(F)C(F)(F)C(F)(F)F`: the result with CD69, CD69 (gene 969) was inactive.

Usually AC50 stands for the concentration at which the activity in the assay is half-maximal. As to `NS(=O)(=O)C(F)(F)C(F)(F)C(F)(F)C(F)(F)C(F)(F)C(F)(F)C(F)(F)C(F)(F)F`, the concentration at half-maximal activity (AC50) with CD69, CD69 (gene 969) was 38.4 µM (active) and 24.5 µM (active).

Consider `O=S(=O)(O)C(F)(F)C(F)(F)C(F)(F)C(F)(F)F`, for which the outcome was “inactive” in test [1]; “inactive” in [2]; “inactive” in [3]; “inactive” in test [4]; “inactive” with CD69, CD69 (gene 969); “inactive” in test [5]. In addition, the outcome in [6], in test [7], in test [8] and in [9] was inactive.

Regarding `CCOP(=S)(OCC)SCSC(C)(C)C`, the outcome in test [1], in test [2], in test [3], in test [4], in test [6] and in test [7] was inactive. Moreover, the call in [8] and in [9] was inactive.

Turning to `O=C(O)C(F)(F)C(F)(F)C(F)(F)C(F)(F)C(F)(F)C(F)(F)C(F)(F)C(F)(F)C(F)(F)F`, the AC50 with CD69, CD69 (gene 969) was 49.1 µM (active) and 45.4 µM (active).

Take `CO/C=C(/C(=O)OC)c1ccccc1COc1cccc(C(F)(F)F)n1`: the half-maximal activity concentration (AC50) in [1] was 50 µM (active); in test [2], 50 µM (active); in test [3] it was 22.2 µM (active); in test [4], 19.7 µM (active); in [5], 1.51 µM (active); in test [9] it was 9.92 µM (active). Also, the outcome in [6], in test [7] and in test [8] was inactive.

For `O=C(O)C(F)(F)C(F)(F)C(F)(F)C(F)(F)C(F)(F)C(F)(F)C(F)(F)C(F)(F)F`, the AC50 with CD69, CD69 (gene 969) was 41.8 µM (active) and 30 µM (active).

As to `O=S(=O)(O)C(F)(F)C(F)(F)C(F)(F)C(F)(F)C(F)(F)C(F)(F)F`, the outcome is “inactive” in [1]; “inactive” in [2]; “inactive” in test [3]; “inactive” in test [4]; “inactive” with CD69, CD69 (gene 969); “inactive” in test [5]. Also, the molecule was classed as inactive in test [6], in test [7], in test [8] and in test [9].

Regarding `C=CC(N)=O`, the call in test [1], in test [2], in test [3], in test [4], in test [5] and in [6] was inactive. In addition, the result in [7], in test [8] and in test [9] was inactive.

Consider `COc1ccc(O)c(C(C)(C)C)c1`, for which the outcome in the test with CD69, CD69 (gene 969) was inactive.
